Several values for one entry are separate records, joined by “and”; a condition that tells them apart may be missing. Equal entries are not always repeated.

Assay type in all cases: functional
Assay [1] deals with Plasmodium falciparum. Kind of assay: GSK_TCMDC: Inhibition of Plasmodium falciparum 3D7 in whole red blood cells, using parasite LDH activity as an index of growth. Test compounds present at 2uM.
The test system of assay [2] is Plasmodium falciparum. Kind of assay: GSK_TCMDC: Inhibition of Plasmodium falciparum Dd2 in whole red blood cells, using parasite LDH activity as an index of growth. Test compounds present at 2uM.
For the next assay, the system named is HepG2. Kind of assay: GSK_TCMDC: Percent inhibition of human HepG2 cell line. Test compounds present at 10uM.

With `O=C(Cc1ccccc1)NC(c1ccc(Cl)cc1)c1ccc2cccnc2c1O` (stereo unspecified), the Inhibition is 93% with Plasmodium falciparum [1], 64% in the assay on Plasmodium falciparum [2] and 50% in the assay with HepG2.
For `CC(=O)c1c(Cc2ccccc2Cl)c[nH]c1C`, in that order: 95%, 53% and 0%.
For `CCCCCN1CCCC1CNS(=O)(=O)c1ccc(C(=O)Nc2cccc(C(F)(F)F)c2)cc1.O=C(O)C(F)(F)F` (stereo unspecified), in that order: 95%, 0% and 16%.
`CC(C)=CC1C(C(=O)n2c(=N)[nH]c3ccccc32)C1(C)C` (stereo unspecified): the Inhibition in the assay with Plasmodium falciparum [1] is reported as 99%; in the assay on Plasmodium falciparum [2], 3%; in the assay with HepG2, 16%.
Regarding `Cc1c(C)n(C2CCCCC2)c2ncnc(OC3CCN(CC(=O)NC4CC4)CC3)c12`, the Inhibition with Plasmodium falciparum [1] is 94%; in the assay on Plasmodium falciparum [2] it was 72%; in the assay with HepG2, 21%.
In the same order, the values of `CCCC(=O)Nc1ccc(OCCN(Cc2ccccc2OC(F)(F)F)c2ccc(C(F)(F)F)c(C#N)c2)cc1` are 85%, 97% and 0%.
In the same order, the values of `Cc1ccc(C(=O)NCC2CCN(c3ccc(C(F)(F)F)cc3NC(=O)c3ccco3)CC2)cn1` are 91%, 73% and 9%.
For `Cc1cc(=O)c2cc(Oc3cccc(OC(F)(F)F)c3)ccc2[nH]1`, in that order: 90%, 80% and 9%.
In the case of `Cc1cc(CN2CCC(N3CC(c4ccccc4)(c4ccccc4)OC3=O)C2)ccc1O` (stereo unspecified), the Inhibition in the assay with Plasmodium falciparum [1] is on record as 96%; in the assay with Plasmodium falciparum [2], 68%; in the assay with HepG2, 0%.
As for `CNCc1cccc2nc(-c3ccc(Cc4cc(Cl)ccc4OCC(C)C)o3)[nH]c12.Cl`, the figures for the Inhibition in the assay on Plasmodium falciparum [1], with Plasmodium falciparum [2] and in the assay with HepG2 were 97%, 23% and 20%, respectively.
In the same order, the values of `CCCNCc1ccc(-c2ccc(CN(CCOC)C(=O)c3ccco3)cc2)nc1.O=C(O)C(F)(F)F` are 91%, 21% and 1%.
For `Oc1ccccc1CN1CCCC(COC(c2ccc(F)cc2)c2ccc(F)cc2)C1` (stereo unspecified), in that order: 97%, 98% and 19%.
For `Cc1nc(-c2cccc3c(NC(=O)Nc4ccc5nccc(N6CCN(C)CC6)c5c4)cccc23)no1.Cl`, in that order: 100%, 84% and 0%.
In the case of `Cc1nccn1Cc1cc(C(C)(C)C)c(O)c(C(C)(C)C)c1`, the Inhibition amounted to 99% in the assay with Plasmodium falciparum [1], 0% with Plasmodium falciparum [2] and 8% in the assay with HepG2.
For `Cc1c(C(=O)Nc2cc(Sc3ccc(F)cc3)cc([N+](=O)[O-])c2)sc2ncn(Cc3ccccc3F)c(=O)c12`, in that order: 98%, 45% and 2%.
For `O=C(N[C@H]1CCCC[C@H]1C(=O)O)c1ccccc1`, in that order: 95%, 3% and 7%.
For `COc1ccc2nccc([C@@H](O)CN3CCC(NCc4nc5ccccc5s4)CC3)c2c1.O=C(O)C(=O)O`, in that order: 93%, 5% and 8%.
Consider `O=C(Nc1cccc(CN2CCN(C(=O)c3ccccc3)CC2)c1)c1ccco1.O=C(O)C(F)(F)F`, for which the Inhibition with Plasmodium falciparum [1] was found to be 95%; in the assay with Plasmodium falciparum [2] it was 42%; with HepG2, 6%.
`Cc1cc(F)ccc1Nc1nc(N(C)c2ccccc2)c2cc(OCCN(C)C)ccc2n1`: the Inhibition is given as 94% in the assay on Plasmodium falciparum [1], 55% in the assay with Plasmodium falciparum [2] and 37% in the assay on HepG2.
In the same order, the values of `Cc1c(NC(=O)COc2ccc(Cl)cc2C(=O)c2cc(F)cc(C(F)(F)F)c2)ccc2ncsc12` are 86%, 18% and 0%.
For `Cc1noc(C)c1-c1cccc(CNCc2cccc(-c3ccc(-c4nc5ccccc5[nH]4)s3)c2)c1.O=C(O)C(F)(F)F`, in that order: 100%, 29% and 24%.
Consider `O=C(NC1CCCCC1)N(Cc1ccc(-c2ccc(CNC3CCCC3)cc2)cc1)C1CCN(Cc2ccccc2)CC1.O=C(O)C(F)(F)F`, for which the Inhibition in the assay on Plasmodium falciparum [1] is recorded as 99%; in the assay with Plasmodium falciparum [2] it was 86%; in the assay with HepG2, 31%.
As to `O=C(/C=C/c1ccc(Cl)c(Cl)c1)NCCCCCN1CCC(c2c[nH]c3ccccc23)C(O)C1` (stereo unspecified), the Inhibition in the assay with Plasmodium falciparum [1] was 96% and 99%; in the assay with Plasmodium falciparum [2], 9% and 0%; with HepG2, 34% and 12%.
As for `COc1ccc2ncc(C#N)c(CCN3CCC(NCc4cnc5c(c4)OCCO5)CC3)c2n1.Cl`, the figures for the Inhibition in the assay with Plasmodium falciparum [1], with Plasmodium falciparum [2] and in the assay with HepG2 were 91%, 24% and 3%, respectively.
In the same order, the values of `Cl.OC(CNCCCCCCNCC(O)c1ccc(Cl)c(Cl)c1)c1ccc(Cl)c(Cl)c1` (stereo unspecified) are 90%, 17% and 99%.
In the same order, the values of `Cc1cccc(Nc2nccc(NCC(O)c3cccc(C(F)(F)F)c3)n2)c1` (stereo unspecified) are 100%, 94% and 25%.
Regarding `CNCCNC(=O)C1Cc2c([nH]c3c(C)cccc23)C(c2ccc(Cl)c(Cl)c2)N1` (stereo unspecified), the Inhibition in the assay on Plasmodium falciparum [1] turned out to be 100%; in the assay on Plasmodium falciparum [2], 60%; with HepG2, 13%.
On to `COc1cc2c(cc1S(=O)(=O)c1ccc(NC(=O)Nc3ccc(F)cc3)cc1)CCN(C)CC2.Cl`, for which the Inhibition was found to be 99% with Plasmodium falciparum [1], 55% with Plasmodium falciparum [2] and 0% with HepG2.
In the same order, the values of `CCc1ccc(C2=Nn3c(nnc3-c3cccs3)SC2)cc1` are 93%, 20% and 9%.
For `CCOC(=O)N[C@@H]1CN[C@@H](C#Cc2cc3c(Nc4ccc(OCc5cccc(F)c5)c(Cl)c4)ncnc3s2)C1`, in that order: 86%, 13% and 8%.
For `Cc1cc(N)c2cc(NC(=O)c3cccc4ccccc34)ccc2n1.Cl`, in that order: 98%, 13% and 18%.
In the case of `Nc1cc(-c2ccc3c(N)nccc3c2)ccc1Cl`, the Inhibition in the assay with Plasmodium falciparum [1] is recorded as 91%; in the assay on Plasmodium falciparum [2], 4%; in the assay on HepG2, 1%.
For the compound `Cc1noc(-c2ccc(NC[C@@H](C)NC[C@H](O)c3cccc(Cl)c3)cc2)n1`, the Inhibition in the assay on Plasmodium falciparum [1] is reported as 97%; in the assay on Plasmodium falciparum [2], 84%; in the assay on HepG2, 11%.
In the same order, the values of `CN1CCN(CCCN(Cc2ccc(-c3cccc(CNCc4ccc5c(c4)OCO5)c3)cc2)C(=O)CCC2CCCC2)CC1.O=C(O)C(F)(F)F` are 92%, 85% and 24%.
In the case of `CC(CN(C)C)C(=O)Nc1cccc(-c2ccc(-c3nc4ccccc4[nH]3)s2)c1` (stereo unspecified), the figures for the Inhibition in the assay with Plasmodium falciparum [1], in the assay with Plasmodium falciparum [2] and in the assay with HepG2 were 100%, 47% and 13%, respectively.
With `Cc1nccc2c(NC(=O)N[C@@H]3CCN(c4ncc(C(F)(F)F)cc4Br)C3)cccc12.Cl`, the results for the Inhibition in the assay with Plasmodium falciparum [1], in the assay on Plasmodium falciparum [2] and in the assay on HepG2 were 96%, 27% and 21%, respectively.
Regarding `CCC(=O)c1cc(C(=O)NCCc2cccc(OC)c2)ccc1OC`, the results for the Inhibition with Plasmodium falciparum [1], in the assay with Plasmodium falciparum [2] and in the assay on HepG2 were 83%, 12% and 0%, respectively.
For `Oc1ccc2[nH]cc(C3CCN(CCCCCCCCCN4CCC(c5c[nH]c6ccc(O)cc56)CC4)CC3)c2c1`, in that order: 100%, 2% and 22%.
In the same order, the values of `O=C(O)C(F)(F)F.c1ccc2c(c1)CN(Cc1ccsc1)CC1(CCN(Cc3c[nH]c4cnccc34)CC1)O2` are 87%, 75% and 38%.
For `Cc1cc(NC(=O)c2coc3cc(F)c(N4CC(C)N(C)C(C)C4)cc23)ccc1-n1ccnc1.Cl` (stereo unspecified), in that order: 96%, 42% and 0%.
On to `OC(CNCc1ccccc1OCc1ccccc1)c1cc(C(F)(F)F)cc(C(F)(F)F)c1` (stereo unspecified), for which the figures for the Inhibition in the assay on Plasmodium falciparum [1], in the assay on Plasmodium falciparum [2] and with HepG2 were 100%, 99% and 3%, respectively.
For `COc1ccc(C2CC(c3ccccc3O)=NN2C(=O)c2ccco2)cc1OC` (stereo unspecified), in that order: 96%, 68% and 11%.
In the same order, the values of `O=C(O)C(F)(F)F.Oc1ccc(CCNc2nc(NCCOc3ccccc3-c3ccccc3)nc(N3CCNCC3)n2)cc1` are 93%, 17% and 22%.
Regarding `CO/C(=C\C=C\c1cc2cc(Cl)c(Cl)cc2[nH]1)C(=O)NCCCN1CCN(c2cccc(CCO)c2)CC1`, the results for the Inhibition with Plasmodium falciparum [1], with Plasmodium falciparum [2] and with HepG2 were 100%, 32% and 61%, respectively.
In the case of `Cc1cc(Nc2cccc(C(F)(F)F)c2)nc(N)n1`, the Inhibition is reported as 98% in the assay with Plasmodium falciparum [1], 24% in the assay with Plasmodium falciparum [2] and 5% in the assay on HepG2.
In the same order, the values of `CCCN1CCN(c2cc(NCC)c3c4c(onc24)-c2ccccc2C3=O)CC1` are 96%, 11% and 4%.
`Cc1cccc2nc(-c3cccc(-c4cccc(CN5CCN(c6ccncc6)CC5)c4)c3)[nH]c12.O=C(O)C(F)(F)F`: the Inhibition came out at 100% in the assay on Plasmodium falciparum [1], 96% in the assay on Plasmodium falciparum [2] and 47% in the assay with HepG2.
In the same order, the values of `NC(=O)c1cccc(C(=O)Nc2cccc(-c3ccc(-c4nc5ccccc5[nH]4)s3)c2)c1` are 95%, 69% and 37%.
In the same order, the values of `CCc1cc(OC)ccc1C1CCN(CCCCNC(=O)c2ccc(NC(=O)c3ccc(Cl)cc3)cc2)CC1.Cl` are 95%, 61% and 23%.
In the same order, the values of `COc1ccccc1C1CCN(C2CCC(NC(=O)/C=C/c3ccc(C(F)(F)F)cc3F)CC2)CC1` (stereo unspecified) are 95%, 2% and 63%.
On to `COc1ccc2nccc([C@@H](O)CN3CCC(NCc4nc5c(cc4F)SCC(=O)N5)C(F)C3)c2c1.Cl` (stereo partly specified), for which the values for the Inhibition with Plasmodium falciparum [1], in the assay with Plasmodium falciparum [2] and in the assay on HepG2 were 95%, 49% and 9%, respectively.
For `COC(=O)Nc1cc(C(F)(F)F)ccc1N1CCC(CNS(=O)(=O)c2ccc(OC)cc2)CC1`, in that order: 99%, 95% and 13%.
In the same order, the values of `Cn1cncc1CCN(Cc1ccc(-c2ccc(C(F)(F)F)cc2)cc1)C(=O)Cn1c(SCc2cccc(F)c2F)cc(=O)c2ccccc21` are 99%, 90% and 24%.
With `COc1cc(C(=O)Nc2cccc(-c3nc4ccccc4[nH]3)c2)cc(OC)c1OC`, the Inhibition is reported as 99% with Plasmodium falciparum [1], 41% in the assay on Plasmodium falciparum [2] and 25% in the assay on HepG2.
For `Cc1cc(NCc2ccc(F)cc2)nc2cc(O)ccc12`, in that order: 98%, 85% and 14%.
`CCNC(C)(C)CN(Cc1ccc(-c2ccc(C(F)(F)F)cc2)cc1)C(=O)Cn1c(SCc2ccc(F)cc2)nc(=O)c2c1CCC2.O=C(O)C(O)C(O)C(=O)O`: the Inhibition is reported as 95% with Plasmodium falciparum [1], 94% in the assay with Plasmodium falciparum [2] and 99% in the assay on HepG2.
For `O=C(O)C(F)(F)F.O=[N+]([O-])c1cccc(CNCC2CCN(Cc3ccc4ccccc4c3)CC2)c1`, in that order: 100%, 42% and 18%.
In the same order, the values of `O=C(Nc1ccc(Cl)cc1)c1cccc2nc(C(F)(F)F)[nH]c12` are 93%, 98% and 84%.
For `O=C(Nc1nc(-c2ccccn2)cc2ccccc12)c1cccc(Cl)c1`, in that order: 96%, 72% and 59%.
On to `Nc1nc(-c2ccc3c(Nc4ccc(F)c(Cl)c4)ccnc3c2)cs1`, for which the values for the Inhibition in the assay with Plasmodium falciparum [1], in the assay with Plasmodium falciparum [2] and in the assay on HepG2 were 100%, 88% and 13%, respectively.
For `CC(=O)Nc1cccc(C(=O)Nc2cccc(-c3ccc(-c4nc5cccc(C)c5[nH]4)s3)c2)c1`, in that order: 99%, 26% and 75%.
In the same order, the values of `CCc1nc2c(N)nc(N)nc2nc1-c1ccc(OC)cc1` are 86%, 0% and 44%.

What is called Inhibition is the relative decrease from the control value, in per cent. A high value points to strong suppression.

(Values after ChEMBL document CHEMBL1157539, “Thousands of chemical starting points for antimalarial lead identification” (Nature, 2010).)
